Compound activity as filed in PubChem BioAssay.
hcDAF-12 act – H. contortus DAF-12 nuclear receptor activators, primary screen, cell-based, luminescence, HEK293, lit1-tk-luc reporter | HEK293 hcDAF-12 lit1-tk-luc reporter; 0% DMSO, 100% Δ7-dafachronic acid | activation, % at 6.8 µM | hit rate 1.4% among 370,000;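 active = activation above the mean of all tested compounds plus 3 SD, cut at about 5.5% in these data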;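 note: 100% = response to 3 µM Δ7-dafachronic acid high control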
DAX1 inh-1 – DAX1 (NR0B1) inhibitors, primary screen, cell-based, HEK293, Gal4-DAX1, luciferase luminescence | hit rate 0.99% among 340,000 | AID 504766, 2011 | inhibition, % at 6.75 µM | HEK293 Gal4-DAX1 luciferase reporter | Nuclear receptor subfamily 0 group B member 1 (Homo sapiens), P51843;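 active = inhibition above the mean over all tested compounds plus 3 SD, cut at about 4.2% in these data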;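 note: 0% = DAX1-transfected cells with DMSO and 100% = empty-vector control cells with DMSO; inhibition shows as a rise in luminescence from relieved DAX1 repression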
DAX1 inh-2 – DAX1 (NR0B1) inhibitors on StAR promoter, primary screen, cell-based, luminescence, SF-1 (NR5A1), full-length DAX-1; HEK293T StAR-luciferase reporter, SF-1/DAX-1 repression relief; inhibition, % at 6.8 µM; hit rate 1.1% among 370,000;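 active = inhibition above the mean over all tested compounds plus 3 SD, cut at about 3.6% in these data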;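 note: 0% = DAX-1 cells with DMSO and 100% = cells lacking DAX-1 with DMSO; higher inhibition means more luminescence from relief of DAX-1 repression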
ssDAF12 agonist – S. stercoralis DAF-12 nuclear receptor activators, primary screen, cell-based, luminescence, HEK293, GRIP1 co-expression, lit1-tk-luc; Nuclear hormone receptor DAF-12 (Strongyloides stercoralis); HEK293 ssDAF-12/GRIP1 lit1-tk-luc reporter; % of 3 µM dafachronic acid response; activation, % at 6.8 µM; hit rate 1% among 370,000; AID 652126, 2013;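 active = activation above the mean over all tested compounds plus 3 SD, cut at about 0.9% in these data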;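 note: 0% = DMSO-only wells and 100% = 3 µM delta7-dafachronic acid wells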
hgDAF-12 ag – H. glycines DAF-12 receptor agonists, primary screen, cell-based, luminescence, HEK293, GAL4 fusion, UAS-luciferase; AID 687014, 2013; hit rate 1.8% among 370,000; Nuclear hormone receptor DAF-12 (Heterodera glycines), GAL4 fusion; activation, % at 6.8 µM; HEK293 GAL4-hgDAF12 UAS-luciferase reporter, agonist luminescence; normalized to butyrate control;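 active = activation above a cutoff set at the mean of all screened compounds plus 3 SD, cut at about 10% in these data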;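 note: 0% = DMSO wells and 100% = sodium butyrate wells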
hgDAF12 ag – H. glycines DAF-12 receptor agonists, confirmation, cell-based, luminescence, HEK293, GAL4-LBD fusion. shares compounds with hgDAF-12 ag. HEK293 GAL4-hgDAF12 luciferase reporter, agonist mode; percent of butyrate response. activation, % at 6.8 µM. hit rate 80% among 3,300. AID 743050, 2013;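 active = mean activation over triplicate wells above the hit cutoff derived from the earlier primary screen, cut at about 11% in these data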;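 note: 0% = DMSO low control and 100% = 2 mM sodium butyrate high control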
LXRb DAF12 ctr – LXR agonists, Gal4 luciferase reporter, confirmation, counter-screen for hgDAF-12 agonist project, cell-based, luminescence, HEK293, H. glycines campaign | AID 743051, 2013 | 24 h | 3,300 tested, under 10 active | shares compounds with hgDAF-12 ag | activation, % at 6.8 µM;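 active = mean activation of the triplicate above a set limit carried over from the primary screen, none filed active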
Target sequence (P55055 whole entry, looked up, the tested form may be a part): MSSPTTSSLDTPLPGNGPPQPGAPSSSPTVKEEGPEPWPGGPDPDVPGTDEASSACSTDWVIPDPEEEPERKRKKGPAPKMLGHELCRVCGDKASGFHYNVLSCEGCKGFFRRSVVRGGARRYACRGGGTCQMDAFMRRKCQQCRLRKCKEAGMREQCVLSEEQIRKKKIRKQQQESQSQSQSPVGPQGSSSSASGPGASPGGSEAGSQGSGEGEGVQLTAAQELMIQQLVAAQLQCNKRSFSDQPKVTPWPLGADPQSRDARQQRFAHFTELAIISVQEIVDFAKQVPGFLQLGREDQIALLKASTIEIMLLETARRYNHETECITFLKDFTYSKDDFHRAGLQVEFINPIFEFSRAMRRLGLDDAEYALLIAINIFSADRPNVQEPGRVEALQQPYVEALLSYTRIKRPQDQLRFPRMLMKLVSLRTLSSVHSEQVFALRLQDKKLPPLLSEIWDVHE
Starred values were filed as active, the others as inactive; nt = not tested or not shown. This is a sample that favours compounds with a hit; in the whole collection about 4.1% have one here.

SMILES	hcDAF-12 act	DAX1 inh-1	DAX1 inh-2	ssDAF12 agonist	hgDAF-12 ag	hgDAF12 ag	LXRb DAF12 ctr
Cn1c(/C(C#N)=C(\O)c2ccc([N+](=O)[O-])s2)nc2ccccc21	-1	0	0	0	-2	nt	nt
CCOC(=O)N1CCC(NC(=O)c2cc3ccccn3n2)CC1	-1	0	1	-2	16*	-1	0
c1ccc(COc2ccc(OCCCCN3CCCC3)cc2)cc1	4	1	2	-1	14*	14*	1
CCOc1ccc2nc(NC(=O)CCC(=O)c3cccs3)sc2c1	5	3	1	0	13*	15*	1
Clc1ccc(-c2nnc3n2N=C(c2ccc(-c4ccccc4)cc2)CS3)cc1	-2	nt	3	-2	4	nt	nt
O/N=C1\CC/C(=N\O)c2nn(-c3ccccc3Cl)nc21	0	0	-1	-2	1	nt	nt
Cc1cc(Nc2cc(Cl)cc(Cl)c2)cc(=O)n1-c1cc(Cl)cc(Cl)c1	-1	nt	0	-1	-2	nt	nt
CCOC(=O)c1ccc(NC(=O)C2CC3CCC2C3)cc1 (stereo not drawn)	6.5*	nt	3	0	14*	17*	1
CC1(C)Oc2ccc(C(=O)NC3CCCC3)cc2NC1=O	0	nt	1	-1	-1	nt	nt
COc1cccc(NC(=O)c2cnn(-c3ccccc3)c2C)c1	6.3*	1	3	1.2*	18*	14*	1
COc1nc(OC)nc(N2CCC(C(=O)N(C)Cc3ccco3)CC2)n1	-3	nt	1	-1	-2	nt	nt
CC(=O)c1ccc(NC(=O)c2cc3ccccc3o2)cc1	5	1	3	1.6*	14*	18*	1
C[C@@H]1ON(C)[C@H]2C[C@H]3c4cc(-c5cc6ccccc6o5)ccc4CCN3C[C@@H]12	2	nt	3.7*	0	13*	8	0
O=C(Nc1ccc(NC(=O)C2CCCCC2)cn1)c1ccco1	6.4*	-1	4.3*	0	16*	11*	1
Nc1c(C=C2C=CC(=O)C=C2)c(=O)nc2sc(CC(=O)N3CCOCC3)nn12	-1	1	0	0	1	nt	nt
C#CCN1C(=O)[C@@](O)(c2cccn2C)c2cc(F)ccc21	1	nt	0	0	4	nt	nt
COc1ccc(NC(=O)CSc2nc3ccsc3c(=O)n2CCC(=O)O)c(OC)c1	1	0	0	-1	14*	1	0
Cc1cccc(C(=O)Nc2sc3c(c2C#N)CCCCC3)c1	3	3	2	0	15*	17*	1
COc1ccccc1C(=O)COC(=O)Cc1n[nH]c(=O)c2ccccc12	2	1	1	0	2	nt	nt
CCOC(=O)C(C)On1c(-c2ccc(Cl)cc2)nc2ccc([N+](=O)[O-])cc21 (stereo not drawn)	2	2	2	0	14*	20*	1
C=CCO[C@H]1CN(C(=O)OC)[C@@H]2C[C@H]1Oc1ccccc12	1	nt	1	-1	2	nt	nt
Cn1cccc1CC(=O)NN=C/C=C\c1ccco1	1	nt	2	0	7	nt	nt
CC(=O)N1N=C(c2ccccc2)CC1c1cccs1 (stereo not drawn)	-3	1	0	-1	0	nt	nt
O=C(NC(=S)Nc1ccccc1O)c1ccc(Cl)cc1Cl	6.5*	0	1	1	14*	9	0
O=C(OCc1ccccn1)c1ccc(COc2ccc3ccccc3c2)o1	4	2	3	0	14*	11*	0
SMILES	hcDAF-12 act	DAX1 inh-1	DAX1 inh-2	ssDAF12 agonist	hgDAF-12 ag	hgDAF12 ag	LXRb DAF12 ctr
Cc1nn(Cc2c(F)c(F)c(F)c(F)c2F)c(C)c1NC(=O)c1cccc(COc2ccccc2Cl)c1	4	-3	1	0	20*	9	0
Cc1ccc(-c2nc3ccccn3c2C=O)cc1	5.8*	2	2	1	14*	12*	0
O=C(O)c1ccc(N=NN2CCCCC2)cc1	1	nt	3	0	14*	12*	1
CC(=O)NC1CCCCN(C)C1=O (stereo not drawn)	0	nt	0	-1	3	nt	nt
CCN(CC)c1ccc(NC(=O)c2ccc(Br)o2)cc1	3	5.0*	4	0	16*	15*	1
COc1ccc(C2CC(=O)C(c3cc(OC)c(OC)c(OC)c3)=CN2Cc2ccccc2)cc1 (stereo not drawn)	-2	nt	0	0	-5	nt	nt
Nc1ccc2c(c1)Cc1cc(N)c(Cl)cc1-2	4	3	2	0	15*	12*	0
COc1ccc(C(=O)N/N=C\c2ccoc2)cc1	-1	0	0	-1	5	nt	nt
C/C(=N/NC(=O)c1cc(C2CC2)[nH]n1)c1cccs1	5.7*	-2	3.8*	0	15*	9	1
CC1=NN(C(=O)c2ccc(C)o2)C(O)(c2ccccc2)C1 (stereo not drawn)	4	2	3.9*	0	17*	-1	0
CCCCN1CN2Cc3cc(OC)ccc3C2CS1(=O)=O (stereo not drawn)	0	nt	0	-1	1	nt	nt
CCOC(=O)[C@]12CCCCC/C=C\1N(Cc1ccc(OC)cc1)C(=O)[C@H]2CC(=O)NCCCCc1ccccc1	-3	nt	0	-2	2	nt	nt
CCNC(=O)c1sc2cc(C)ccc2c1Cl	3	1	1	0	15*	10	0
C=CCN1[C@@H](CC(C)C)COc2cccc(F)c2S1(=O)=O	-2	nt	0	-2	1	nt	nt
O=C(Nc1ccc(Cl)c(Cl)c1)Nc1ccccc1O	5	2	1	0	10	nt	nt
Cc1nn(CCC(=O)NNC(=O)Nc2ccc(F)cc2)c(C)c1[N+](=O)[O-]	-1	nt	1	-1	-1	nt	nt
COc1ccc(NC(=S)N/C(=N/CS(=O)(=O)c2ccccc2)c2ccccc2)cc1	2	3	2	-1	14*	7	0
